{"source": "PubChem BioAssay AID626", "about": "(Vanderbilt High Throughput Screening Facility, 2007)", "note": "The whole screen tested about 64,000 compounds, of which about 1,900 (3%) were called active. The full list was thinned out, with actives kept by preference. Unmarked numbers belong to inactive results.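 The calls were made as follows: active = fluorescence rise, raw or as B-score row- and column-corrected plate score, outside the 99.7% band of its plate's samples, either direction; inactive = the rest.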", "data": [{"tested_on": "Muscarinic acetylcholine receptor M1", "assay": "direct activation of M1 receptor calcium signal – CHO-M1 cells, Fluo-4 calcium, agonist mode, primary screen (AID 626)", "settings": "Fluo-4 calcium fluorescence, at 10 µM, active compounds read high", "values": [{"smiles": "O=C(c1cc(-c2ccncc2)nc2ccccc12)N1CCC2(CC1)OCCO2", "B-score": 0.114}, {"smiles": "Cn1c(C(=O)N2CCC(C(=O)N3CCC4(CC3)OCCO4)CC2)cc2sccc21", "B-score": -0.378}, {"smiles": "O=C(c1cc2nc(-c3ccccc3)cc(-c3ccccc3)n2n1)N1CCC2(CC1)OCCO2", "B-score": "6.7 (active)"}, {"smiles": "Cc1cccc(-n2c(C)nc3cc(C(=O)N4CCC5(CC4)OCCO5)ccc32)c1", "B-score": -0.0322}, {"smiles": "Cc1ccc(P(=S)(c2ccc(C)o2)N2CCOCC2)o1", "B-score": 0.695}]}]}
